# Assay results as given in PubChem BioAssay AID686978 (National Center for Advancing Translational Sciences (NCATS), 2013).
# The campaign covered roughly 420,000 compounds. About 64,000 (15%) were called active. Another 27% or so got no clear call; they are omitted. The call rests on the fitted dose curve; in most records, active means well fitted inhibition curve with a large enough effect; inconclusive means small, poorly fitted or top-dose-only effect; inactive means flat fitted curve, though single readings scatter. These entries were drawn from the full list. Entries that show only a call come without a potency.
# Test: qHTS for Inhibitors of human tyrosyl-DNA phosphodiesterase 1 (TDP1): qHTS in cells in absence of CPT; further: nearly all actives have a fitted effect of over 55% in size
# Conditions: DT40 Tdp1-/- hTDP1 cells, no CPT, ATP luminescence, 48 h; activity change, negative = growth inhibition: at 46.2 µM (top of the series)
# In short: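 Compound effects on proliferation are scored in DT40 Tdp1-/-;hTDP1 cells in the absence of CPT. ATP levels (CellTiter-Glo luminescence) are recorded after a ≥48 hr, 37 °C incubation.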
# Potency means the concentration at half of the fitted maximal effect.
row,Structure (SMILES),Potency
1,CCCCOc1ccc(CSC(=N)N)cc1[N+](=O)[O-],11.6 µM (active)
2,COc1ccc2[nH]c(C(=O)N3CCN(C)CC3)c(C)c2c1,inactive
3,N=c1c2c(-c3ccccc3)c(-c3ccccc3)oc2ncn1Cc1ccco1,20.6 µM (active)
4,NS(=O)(=O)c1ccc(NC(=O)COC(=O)c2ccco2)cc1,inactive
5,COc1ccc(-c2noc(-c3ccc(N4CCN(c5ccccc5)CC4)c([N+](=O)[O-])c3)n2)cc1OC,7.31 µM (active)
6,CN(Cc1ccccc1)c1nc2c(c(=O)[nH]c(=O)n2C)n1CCSc1nc2ccccc2[nH]1,inactive
7,CCCC(=O)Nc1ccc(C(=O)N/N=C/c2ccc[nH]2)cc1,inactive
8,CC(=O)Nc1ccc(NC(=O)CSc2nnc(COc3ccccc3C)n2CC2CCCO2)cc1 (stereo not drawn),inactive
9,CCOc1ccc2nc(SC(CC)C(=O)Nc3cc(C)on3)sc2c1 (stereo not drawn),18.4 µM (active)
10,O=S(=O)(NCC1CC1)c1ccc(F)c(Cl)c1,inactive
11,C#CCOCCOCCOCCNc1nc(N2CCN(C(=O)[C@H](C(C)C)n3cc(CCO)nn3)CC2)nc(N2CCN(C(=O)[C@H](C(C)C)n3cc(CCO)nn3)CC2)n1,inactive
12,COc1ccc(/C=N/NC(=O)c2cccc(C(F)(F)F)c2)cc1,inactive
13,COCC(=O)Nc1nnc(COc2ccccc2)s1,inactive
14,CC1CCN(C(=O)CCc2nnc3ccc(NCc4ccco4)nn23)CC1,inactive
15,CSc1cccc(NC(=O)CSc2ccccc2)c1,inactive
16,Cc1ccc(F)c(S(=O)(=O)NC(=O)C2(C)CCN2C(=O)CCc2cccs2)c1 (stereo not drawn),inactive
17,O=C1c2cccc3cccc(c23)C(=O)N1CCCCCc1n[nH]c(=S)o1,inactive
18,CC(C)c1ccc(NC(=S)NC2CC3C=CC2C3)cc1 (stereo not drawn),29.1 µM (active)
19,CC1CCN(CC(=O)Nc2nccs2)CC1,inactive
20,O=C(Nc1ncccc1O)c1ccc(C(=O)c2ccccc2)cc1,23.1 µM (active)
21,Cc1ccc(-n2ncc3c(N4CCC(C(N)=O)CC4)ncnc32)cc1,inactive
22,CCCCNC(=O)CSc1nnc(-c2ccco2)n1C,inactive
23,O=C(Nc1ccccc1)c1ccccc1Br,inactive
24,CC(=O)Nc1ccc(NC(=O)CSc2nnc(C3CC3)n2-c2ccccc2)cc1,inactive
25,Cc1nc(C(F)(F)F)ccc1C(=O)N1CCC1(C)C(=O)NS(=O)(=O)c1ccccc1Cl (stereo not drawn),inactive
26,O=C(CNC(=O)c1ccco1)OCC(=O)c1ccccc1,inactive
27,COc1ccc(C(C)C)cc1S(=O)(=O)Nc1ncn[nH]1,inactive

row,Structure (SMILES),Potency
1,O=C(Nc1ccccc1)/C(=C/c1ccc([N+](=O)[O-])cc1)NC(=O)c1ccccc1,inactive
2,CCOc1ccc(NS(=O)(=O)c2ccc(Cl)c(C(=O)N(C)Cc3cccnc3)c2)cc1,inactive
3,O=C(O)C1CCC(CNS(=O)(=O)c2ccc(Br)cc2)CC1 (stereo not drawn),inactive
4,Cc1cc(-n2nc(C)cc2C)n2nc(C)c(-c3ccccc3)c2n1,inactive
5,O=C1CC(C(=O)O)NC(=S)N1 (stereo not drawn),inactive
6,Cn1cnnc1Sc1ccc(CN2CCN(C3CCCC3)C(CCO)C2)o1 (stereo not drawn),inactive
7,CCc1ccc(NC(=O)CN2C(=O)COc3ccc(S(=O)(=O)N4CCCC4)cc32)cc1,inactive
8,C=CCc1cccc2cc(C(=O)NC3CCCC3)c(=O)oc12,inactive
9,CC1(C)CC(CCC(=O)Nc2ccccc2Cl)C(=O)O1 (stereo not drawn),inactive
10,CCCCOc1ccc(C(=O)NCC(=O)OCC(=O)c2c(N)n(C)c(=O)n(C)c2=O)cc1,inactive
11,CC(=O)Nc1ccc(S(=O)(=O)Nc2nccc(/C=C/c3ccccc3F)n2)cc1,inactive
12,O=C(C1CCCO1)N1CCN(C(=O)C23CC4CC(CC(C4)C2)C3)CC1 (stereo not drawn),inactive
13,CN1CN(C)c2ccc([N+](=O)[O-])c3cccc1c23,inactive
14,CCOc1ccc(/C=N\NC(=O)c2c(C)nc3cc(C)ccn23)cc1,inactive
15,C=CCOc1ccc(Cl)cc1CNCCCN1CCOCC1,inactive
16,COc1ccc(Cn2cc(CN3CCS(=O)(=O)N(Cc4ccc(-c5cccc(Cl)c5)cc4)C(C)C3=O)nn2)cc1 (stereo not drawn),25.9 µM (active)
17,Cc1c(Cl)cccc1NC(=O)CSc1ccc(-c2cccnc2)nn1,inactive
18,CN(CC(=O)NCCc1ccccn1)S(=O)(=O)c1ccc(Cl)cc1,inactive
19,CCOc1ccc2oc(C(=O)N(CC)CC(=O)Nc3ccc(NC(C)=O)cc3)c(C)c2c1,inactive
20,CCCN1C(=O)C(O)(CC(=O)c2ccc(CC)cc2)c2cc(Br)ccc21 (stereo not drawn),6.51 µM (active)
21,Cc1c(Cl)cnc(NC(=O)COC(=O)c2ccc(S(=O)(=O)NCc3ccco3)cc2)c1Cl,inactive
22,CCCCn1c(N)c(N(CC(C)C)C(=O)CN(C)S(=O)(=O)c2ccc(F)cc2)c(=O)[nH]c1=O,inactive
23,CCCS(=O)(=O)c1c(Nc2ccccc2C)sc(C(=O)c2ccccc2)c1N,16.4 µM (active)
24,CCN=C1SC(CC(=O)Nc2ccc(C)cc2)C(=O)N1CC (stereo not drawn),inactive
25,COc1ccc(NS(=O)(=O)c2cc(NC(=O)C3CCCCC3)ccc2N2CCOCC2)cc1,13 µM (active)
26,CCOc1ccccc1NC(=O)CSc1ncc(S(=O)(=O)c2ccc(C(C)(C)C)cc2)c(=O)[nH]1,inactive
